# PubChem BioAssay
# Calls of active or inactive are those of the source.
# Columns and labels:
# [1] = system: Plasmodium falciparum Sir2 (PF13_0152, Sir2A); assay: Plasmodium falciparum Sir2A binding compounds – biochemical, small-molecule microarray, 635 nm fluorescence, primary screen (AID 1098); conditions: fluorescence 635 nm, higher = more signal;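 further: score merges spot fluorescence intensity with its signal-to-noise ratio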
# [2] = probe aDKK1 binding to arrayed compounds – biochemical, biotinylated probe, 635/667 nm fluorescence, primary screen (AID 1099); conditions: small-molecule microarray, higher = more signal;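 further: score merges 667nm spot fluorescence with signal to noise across triplicate slides; reference of the scale not given here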
# [3] = probe aCHRDL2 binding to arrayed compounds – biochemical, biotinylated probe, 635/667 nm fluorescence, primary screen (AID 1100); conditions: small-molecule microarray, higher = more signal
# [4] = change in splice reporter luminescence, either direction, cell-based, HEK293, spliceosome inhibition project, primary screen (AID 1101); conditions: HEK293 splicing luciferase reporter, 24 h, higher = more signal, called active from +8 up or from −8 down;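 further: HEK293 cells carrying a splicing-competent luciferase reporter gene; test concentration not given here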
# [5] = target: Fibroblast growth factor 10 (Homo sapiens) (UniProt O15520); assay: compounds binding fibroblast growth factor 10 – biochemical, small-molecule microarray, 635 nm fluorescence, primary screen (AID 1102); conditions: FGF10 binding, fluorescence 635 nm, higher = more signal
# [6] = system: glycogen synthase kinase-3 (GSK3A per assay name; protocol says GSK3B); assay: compounds binding glycogen synthase kinase-3 – biochemical, small-molecule microarray, 635 nm fluorescence, GSK3A, primary screen (AID 1103); conditions: fluorescence 635 nm, higher = more signal; further: the record names both GSK3A and GSK3B
# [7] = target: Epidermal growth factor receptor (Homo sapiens) (UniProt P00533); assay: compounds binding epidermal growth factor receptor – biochemical, small-molecule microarray, 635 nm fluorescence, primary screen (AID 1104); conditions: EGFR binding, higher = more signal;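 further: score merges 667 nm emission intensity with spot signal to noise over triplicate slides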
# [8] = target: Follistatin-related protein 3 (Homo sapiens) (UniProt O95633); assay: compounds binding follistatin-related protein 3 – biochemical, small-molecule microarray, 635 nm fluorescence, primary screen (AID 1105); conditions: FSTL3 binding, higher = more signal;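 further: score merges emission near 667 nm and signal to noise per printed spot across three slides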
# [9] = target: Dickkopf-related protein 1 (Homo sapiens) (UniProt O94907); assay: small molecules binding DKK1 protein – biochemical, small-molecule microarray, 635 nm fluorescence scan, primary screen (AID 1106); conditions: higher = more signal;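 further: score merges emission near 667 nm with signal to noise over three replicate slides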
# [10] = system: Inhibin beta A chain (activin A); assay: small molecules binding activin A – biochemical, small-molecule microarray, 635 nm fluorescence scan, primary screen (AID 1107); conditions: INHBA, higher = more signal;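 further: mouse activin A protein probed at 4.33 µg/mL on printed slides; score merges bound-protein fluorescence near 667 nm with spot signal-to-noise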
# Fibroblast growth factor 10 (Homo sapiens), sequence (O15520 whole entry, looked up): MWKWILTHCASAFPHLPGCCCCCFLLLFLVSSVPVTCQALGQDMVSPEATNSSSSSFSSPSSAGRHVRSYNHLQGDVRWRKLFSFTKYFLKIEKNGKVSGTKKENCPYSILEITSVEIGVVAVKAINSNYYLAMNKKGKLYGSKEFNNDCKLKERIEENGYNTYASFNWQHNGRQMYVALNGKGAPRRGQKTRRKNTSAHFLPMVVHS
# Dickkopf-related protein 1 (Homo sapiens), sequence (O94907 whole entry, looked up): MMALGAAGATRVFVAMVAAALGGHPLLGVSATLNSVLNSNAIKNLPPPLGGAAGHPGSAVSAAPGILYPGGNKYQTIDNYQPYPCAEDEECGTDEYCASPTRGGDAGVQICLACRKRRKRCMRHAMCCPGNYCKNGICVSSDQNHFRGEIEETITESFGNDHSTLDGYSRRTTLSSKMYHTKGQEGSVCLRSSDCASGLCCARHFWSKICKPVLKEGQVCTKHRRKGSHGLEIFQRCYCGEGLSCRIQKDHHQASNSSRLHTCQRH
# Epidermal growth factor receptor (Homo sapiens), sequence (P00533 whole entry, looked up): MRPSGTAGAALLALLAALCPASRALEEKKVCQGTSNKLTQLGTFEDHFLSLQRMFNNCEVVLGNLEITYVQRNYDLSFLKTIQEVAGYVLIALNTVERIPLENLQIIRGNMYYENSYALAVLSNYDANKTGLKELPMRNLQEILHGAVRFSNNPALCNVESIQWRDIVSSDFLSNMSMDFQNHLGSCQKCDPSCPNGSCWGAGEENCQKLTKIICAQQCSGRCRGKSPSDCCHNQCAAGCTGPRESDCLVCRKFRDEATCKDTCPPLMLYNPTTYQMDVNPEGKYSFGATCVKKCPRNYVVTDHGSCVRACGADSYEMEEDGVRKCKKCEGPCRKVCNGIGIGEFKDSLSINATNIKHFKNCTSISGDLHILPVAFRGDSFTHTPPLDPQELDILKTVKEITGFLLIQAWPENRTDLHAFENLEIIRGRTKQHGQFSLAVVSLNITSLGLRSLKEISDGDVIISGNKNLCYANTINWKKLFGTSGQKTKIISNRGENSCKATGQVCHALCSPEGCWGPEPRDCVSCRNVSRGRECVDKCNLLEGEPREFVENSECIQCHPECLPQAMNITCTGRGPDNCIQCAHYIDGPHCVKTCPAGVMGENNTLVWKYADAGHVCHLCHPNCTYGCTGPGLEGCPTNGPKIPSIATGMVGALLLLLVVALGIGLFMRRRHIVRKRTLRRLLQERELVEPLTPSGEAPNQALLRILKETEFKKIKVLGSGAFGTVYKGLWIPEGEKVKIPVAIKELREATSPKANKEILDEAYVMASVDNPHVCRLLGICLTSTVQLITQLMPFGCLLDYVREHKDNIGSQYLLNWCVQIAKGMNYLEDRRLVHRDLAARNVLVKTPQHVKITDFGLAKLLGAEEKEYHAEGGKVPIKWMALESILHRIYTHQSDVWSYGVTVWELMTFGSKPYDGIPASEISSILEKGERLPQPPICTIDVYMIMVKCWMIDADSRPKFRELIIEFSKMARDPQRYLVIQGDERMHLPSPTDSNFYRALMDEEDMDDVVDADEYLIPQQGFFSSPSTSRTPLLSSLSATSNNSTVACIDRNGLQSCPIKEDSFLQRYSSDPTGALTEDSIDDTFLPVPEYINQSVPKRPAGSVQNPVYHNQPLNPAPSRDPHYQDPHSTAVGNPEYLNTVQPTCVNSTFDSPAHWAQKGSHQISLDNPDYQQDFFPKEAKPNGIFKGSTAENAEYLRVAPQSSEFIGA
# Follistatin-related protein 3 (Homo sapiens), sequence (O95633 whole entry, looked up): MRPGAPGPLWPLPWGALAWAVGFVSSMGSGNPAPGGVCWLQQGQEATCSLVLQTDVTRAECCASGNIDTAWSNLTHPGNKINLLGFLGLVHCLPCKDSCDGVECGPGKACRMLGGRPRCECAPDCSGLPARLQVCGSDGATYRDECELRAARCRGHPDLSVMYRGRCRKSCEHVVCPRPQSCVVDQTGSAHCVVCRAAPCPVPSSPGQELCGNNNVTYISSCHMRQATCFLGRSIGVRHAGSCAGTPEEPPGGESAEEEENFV
SMILES,composite z-score [1],composite z-score [2],composite z-score [3],z-score [4],composite z-score [5],composite z-score [6],composite z-score [7],composite z-score [8],composite z-score [9],composite z-score [10]
CCCCCCc1nc(-c2ccc(OC)nc2)cc2c1[Si](C(C)C)(C(C)C)OC2,0.0342,-0.251,-0.037,-0.589 (inactive),-0.322,-0.574,-0.459,-0.351,-0.329,0.96
COC(=O)[C@@]1(Cc2ccc(F)cc2)[C@H]2c3cc(C(=O)N(C)C)n(CCN4CCOCC4)c3C[C@H]2CN1C(=O)c1ccccc1,0.756,1.72,0.868,-0.575 (inactive),1.03,1.12,0.045,-0.265,-0.431,0.84
CN1C(=O)C2C=CC(C(O)c3ccc(-c4ccccc4)s3)N(Nc3ccccc3)C2C1=O (stereo not given),1.27,0.644,1.1,1.43 (inactive),0.737,0.703,0.138,0.898,-0.0947,1.23
CN(C)CCCCNC(=O)[C@H]1C[C@H]2C(=O)NCC(=O)N2[C@H]1c1cccc(OCCO)c1,0.828,-0.173,0.084,-0.706 (inactive),1.02,-0.54,0.138,0.186,0.168,-0.09
O=C1C2C=CC(C(O)c3ccc([N+](=O)[O-])cc3)N(Nc3ccccc3)C2C(=O)N1c1ccccc1 (stereo not given),1.32,0.3,0.585,4.07 (inactive),0.466,0.273,-0.0215,0.481,-0.521,0.87
CCCC=C(CCC)[C@@H](NS(=O)(=O)c1ccc(Cl)cc1)c1ccccc1,0.6,0.619,0.951,-1.69 (inactive),-0.686,-1.03,-0.972,-1.29,-0.979,0.351
C=C(COC)C(=O)CC[C@@H](OC(=O)c1cccnc1)c1cccc(OCCO)c1,0.709,0.119,0.618,3.33 (inactive),1.27,-0.284,-0.0749,0.652,0.284,1.37
C=CC[C@@]12N=C(c3ccc(OCCCO)cc3)O[C@@H]1c1ccccc1N(Cc1ccccc1)C2=O,1.55,1.36,1.08,-1.37 (inactive),1.26,1.34,0.657,1.48,0.904,1.12
[N-]=[N+]=NCc1ccccc1C[C@]1(C(=O)NCc2ccccc2)N=C(c2ccc(OCCCO)cc2)O[C@H]1c1ccccc1CN=[N+]=[N-],1.03,1.22,0.889,-1.33 (inactive),-0.0516,0.412,-0.253,0.0358,-0.726,0.794
COCCOC(=O)N1C(=O)[C@@]2(c3cc(C#Cc4ccc(OC)cc4)ccc31)[C@H](C(=O)Nc1nc3ccccc3s1)[C@H]1C(=O)O[C@H](c3ccccc3)[C@H](c3ccccc3)N1[C@@H]2c1ccccc1OCCO,0.655,-0.0582,-0.149,-2.03 (inactive),0.517,0.731,0.29,0.909,0.534,0.629
CCOC(=O)C[C@H]1[C@H](OC(=O)c2ccc(C(=O)c3ccccc3)cc2)[C@@H](NC(=O)c2ccc3ccccc3c2)c2cc(OCCCO)ccc2N1C(=O)c1ccc2ccccc2n1,0.608,0.124,0.0404,-0.372 (inactive),0.388,0.712,0.598,0.624,0.713,0.676
C=CCC(OC(C)=O)[C@@H]1[C@@H](N(Cc2cc3ccccc3o2)C(=O)Cc2ccc(OC)cc2)c2cc(OCCCO)ccc2N1C(=O)Cc1ccc2ccccc2c1 (stereo not given in full),-0.542,-0.217,0.689,-0.475 (inactive),-0.448,-1.52,-0.227,-0.471,-0.62,0.806
[N-]=[N+]=NCc1ccccc1C[C@]1(C(=O)N2CCCCC2)N=C(c2ccc(OCCCO)cc2)O[C@H]1c1ccccc1,0.92,0.484,0.769,-0.44 (inactive),0.567,0.568,-0.761,-0.278,-0.64,0.55
CCOC(=O)C[C@H]1[C@H](OC(=O)c2cc3ccccc3oc2=O)[C@@H](NC(=O)C2CCCCC2)c2cc(OCCCO)ccc2N1C(=O)Cc1ccc(OC)cc1,0.199,0.0483,0.0801,0.0427 (inactive),1,0.469,0.193,0.397,0.447,0.6
COc1cc2c(cc1O)C(c1ccc(CN3CCCC3)cc1)N(Cc1ccc([N+](=O)[O-])o1)CC2 (stereo not given),1.23,-0.276,-0.0934,0.982 (inactive),0.116,-0.903,-0.0173,0.0429,-0.299,-0.289
CCCCCN1CC=CC23O[C@@H]4C=CCOC(=O)[C@@H]4[C@H]2C(=O)N(CCCCCO)[C@@H]3C1=O (stereo not given in full),1.37,-0.181,0.398,-0.522 (inactive),-0.893,-1.15,-0.728,-0.52,-0.63,0.676
